Compound activity (PubChem BioAssay)
CRE-bla Fsk: alters forskolin-stimulated CRE reporter signaling in CHO cells. CHO CRE-bla reporter (cAMP response element driving beta-lactamase), forskolin EC10, beta-lactamase ratio. Potency, µM (series often up to 38.2 µM), hits mostly activators. hit rate 2.5% among 71,000. AID 662; active = well fitted activation curve with a large enough effect in the signal ratio, with a control signal flat, not every such curve was filed as active; inconclusive = small, poorly fitted or top-dose-only effect, or effect the other way, or a change in a side signal; the % refers to the signal ratio
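qHTS titration format; CRE-bla CHO reporter; stimulus EC10 NKH 477, a water-soluble forskolin. Read: CCF4 460/530 nm ratio. Potency expressed as AC50 for activators or inhibitors.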
HEK293 cAMP cs: counter-screen for TSHR agonists: cAMP increase in parental HEK293; Potency, µM (series often up to 57.1 µM), actives largely listed as activators; hit rate 2.5% among 73,000; parental HEK293 CNG cAMP sensor, membrane potential fluorescence; also: nearly all actives have a fitted effect of over 55% in size
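Counterscreen for endogenous-receptor signalling: CNG-channel HEK 293 cells report cAMP rise by membrane depolarization. After 60 min dye equilibration with 100 uM RO 20-1724, compounds incubated 30 min before bottom-read fluorescence at 590 nm.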
TSHR agonist: agonists of human thyroid stimulating hormone receptor. P16473. HEK293-CNG-TSHR cells (CNG channel as cAMP sensor), membrane potential dye, cAMP. Potency, µM (series often up to 57.1 µM), actives largely listed as activators. hit rate 0.48% among 73,000; active = well fitted activation curve with a large enough effect in the main read-out, with a control signal flat, not every such curve was filed as active; inconclusive = small, poorly fitted or top-dose-only effect, or a change in a side signal; inactive = no such curve, though single readings can be large or run the other way; reference of the percent scale not stated here;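 also: the control signal comes from parental cells without the receptor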
Target sequence (P16473 whole entry, looked up): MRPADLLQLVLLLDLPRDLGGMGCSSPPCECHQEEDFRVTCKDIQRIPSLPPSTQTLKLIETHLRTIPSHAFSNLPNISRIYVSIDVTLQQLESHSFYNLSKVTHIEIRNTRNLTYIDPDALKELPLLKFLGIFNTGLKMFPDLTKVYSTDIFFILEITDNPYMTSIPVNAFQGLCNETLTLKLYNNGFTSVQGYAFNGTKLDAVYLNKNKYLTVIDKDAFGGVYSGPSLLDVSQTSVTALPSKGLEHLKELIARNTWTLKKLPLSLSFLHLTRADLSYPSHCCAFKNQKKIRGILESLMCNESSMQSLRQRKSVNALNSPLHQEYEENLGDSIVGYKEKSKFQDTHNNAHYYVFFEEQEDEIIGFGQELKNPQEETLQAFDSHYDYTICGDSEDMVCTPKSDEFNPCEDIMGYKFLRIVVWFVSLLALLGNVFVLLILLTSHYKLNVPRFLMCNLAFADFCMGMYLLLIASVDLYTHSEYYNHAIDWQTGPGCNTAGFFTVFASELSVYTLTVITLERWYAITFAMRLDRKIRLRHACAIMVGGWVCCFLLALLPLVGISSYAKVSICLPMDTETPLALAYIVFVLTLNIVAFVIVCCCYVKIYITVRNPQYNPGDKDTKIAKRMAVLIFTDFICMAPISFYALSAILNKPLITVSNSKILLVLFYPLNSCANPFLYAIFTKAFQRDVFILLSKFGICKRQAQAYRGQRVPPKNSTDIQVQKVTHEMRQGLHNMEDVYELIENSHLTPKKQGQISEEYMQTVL
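cAMP rise detected as CNG-channel membrane depolarization by fluorescent dye (emission 590 nm), 30 min after compound, following 60 min dye loading containing 100 uM RO 20-1724 at room temperature. Cells: TSHR/CNG HEK 293, with parental CNG HEK 293 as control.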
IkB sig inh: suppresses IkB signaling in ABC-DLBCL reporter cells; ABC-DLBCL IkBa-CBG/CBR dual luciferase ratio, 4 h; response scale: scaled: untreated 0%, proteasome inhibitor 100%; Potency, µM (series often up to 57.1 µM); hit rate 0.04% among 110,000; AID 445; active = well fitted curve in the direction sought with a large enough effect in the signal ratio, not every such curve was filed as active; inconclusive = small, poorly fitted or top-dose-only effect, or a change in a side signal; the % refers to the signal ratio;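 also: the direction sought is a rising ratio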
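Curves were fitted separately to fusion (green), unfused (red) and ratio luminescence, then classed by r2, magnitude and activity. Cells: OCI-Ly3, 4 h compound plus doxycycline at 37C; 10 uM MG-132 defined full response.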
ERK AVP inh: inhibitors of vasopressin-stimulated ERK signaling pathway; hit rate 0.99% among 72,000; HEK293-V1b, vasopressin-stimulated pERK AlphaScreen; Potency, µM (highest dose often 57.5 µM), hits mostly inhibitors; also: nearly all actives have a fitted effect of over 55% in size
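HEK293 cells stably expressing V1b receptor, seeded overnight in 1% FBS, were treated with compounds for 30 min at 37C, then stimulated 5 min with 25 nM vasopressin; phospho-ERK read by AlphaScreen SureFire after lysis.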
Numbers stand for hits; [ ] = another dose, or the depositor's remark. In the library only some 3.6% were active in any assay of this set; here they are far more common. Unless noted, calls follow the shape of the dose curve; as a rule, active = well fitted curve in the direction sought with a large enough effect; inconclusive = small, poorly fitted or top-dose-only effect, or another doubt; inactive = no such curve, though single readings can be large; an effect the other way counts as inactive or inconclusive.

`CC(C)n1c2ccccc2c2nnc(SCC(=O)OCN3C(=O)c4ccccc4C3=O)nc21` gave CRE-bla Fsk inconclusive, HEK293 cAMP cs inactive[11.4 µM], TSHR agonist inactive[11.4 µM], IkB sig inh inactive and ERK AVP inh inactive.
Screening c1ccc(CC2CCN(c3nc(N4CCOCC4)nc(N4CCOCC4)n3)CC2)cc1 returned CRE-bla Fsk inactive, HEK293 cAMP cs inactive, TSHR agonist 7.9µM, IkB sig inh inactive and ERK AVP inh inactive.
Screening COc1ccccc1-c1cc(C(F)(F)F)nc(N2CCOCC2)n1 returned CRE-bla Fsk inactive, HEK293 cAMP cs 20µM, TSHR agonist inconclusive, IkB sig inh inactive and ERK AVP inh inactive.
`Cc1ccc(C(NC(=O)N2CCOCC2)=C(Cl)Cl)cc1F` gave CRE-bla Fsk inconclusive, HEK293 cAMP cs inconclusive, TSHR agonist inconclusive, IkB sig inh inconclusive and ERK AVP inh inactive.
Screening Cc1cc(NC(=O)CSc2nnc(COc3ccccc3)n2Cc2ccco2)no1 returned CRE-bla Fsk inactive, HEK293 cAMP cs inactive, TSHR agonist inactive, IkB sig inh inactive and ERK AVP inh inactive.
For COc1ccc(-c2nc3ccccc3s2)cc1NC(=O)c1cc2ccccc2o1 the results were IkB sig inh inactive.
Screening O=S(=O)(N1CCCCC1)n1c(Cc2ccccc2)nc2ccccc21 returned CRE-bla Fsk inactive, HEK293 cAMP cs 32µM, TSHR agonist inconclusive, IkB sig inh inconclusive and ERK AVP inh inactive.
CSc1nsc(SCC(=O)N2CCc3ccccc32)n1 was read as CRE-bla Fsk inactive, HEK293 cAMP cs 25µM, TSHR agonist inconclusive, IkB sig inh inactive and ERK AVP inh inactive.
Screening CCCOc1c(OC)cccc1C1CC(=O)Nc2cc3c(cc21)OCCO3 (stereo unspecified) returned CRE-bla Fsk inconclusive, HEK293 cAMP cs 16µM, TSHR agonist inconclusive, IkB sig inh inconclusive and ERK AVP inh inactive.
For COc1ccccc1CNc1ccnc(-c2ccoc2)n1 the results were CRE-bla Fsk inactive, HEK293 cAMP cs inactive, IkB sig inh inactive[11.4 µM] and ERK AVP inh inactive.
`O=C(Cn1c2ncccc2c(=O)n1-c1ccccc1)Nc1ccc(Cl)cc1C(F)(F)F` gave IkB sig inh inactive.
C=CCc1c(C)nc(SC)nc1Nc1ccc(C(=O)O)cc1 was read as CRE-bla Fsk inconclusive, HEK293 cAMP cs inactive, TSHR agonist inactive, IkB sig inh inactive and ERK AVP inh inconclusive.
For CCOc1cc(CNCCSc2nnnn2-c2ccccc2)ccc1OC the results were IkB sig inh inactive.
For Cc1ccc(OCC2Cn3c(nc4c3c(=O)n(C)c(=O)n4C)O2)cc1 (stereo unspecified) the results were CRE-bla Fsk inactive, HEK293 cAMP cs inactive, TSHR agonist inactive, IkB sig inh inactive and ERK AVP inh inactive.
COc1ccc(NC(=O)c2oc3ccccc3c2NC(=O)c2cc3ccccc3o2)c(OC)c1 was read as IkB sig inh inactive.
CCn1c2ccccc2c2nnc(SCC(=O)NCc3cccs3)nc21 was read as CRE-bla Fsk 10µM, HEK293 cAMP cs inactive, TSHR agonist inactive, IkB sig inh inactive and ERK AVP inh inactive.
Screening COc1ccc2c(CSc3nc4nc(C)cc(C)n4n3)cc(=O)oc2c1 returned CRE-bla Fsk 10µM, HEK293 cAMP cs inactive, TSHR agonist inactive, IkB sig inh inactive and ERK AVP inh inconclusive.
For CCCCn1c(CN2C(=O)c3ccccc3C2=O)nc2ccccc2c1=O the results were CRE-bla Fsk inactive, HEK293 cAMP cs inactive, TSHR agonist 20µM, IkB sig inh inactive and ERK AVP inh inactive.
`CSc1ccc(CCNC(=O)CCc2c(C)nc3c(c(C)nn3-c3ccc(C)c(C)c3)c2C)cc1` gave IkB sig inh inactive.
Cc1ccc(-c2nc(=S)c3c(n2Cc2ccco2)CCCC3)cc1 was read as HEK293 cAMP cs 2.5µM and TSHR agonist inconclusive.
For CCN1C(=O)c2cccc3c(NC(=O)C4CCCCC4)ccc1c23 the results were CRE-bla Fsk inconclusive, HEK293 cAMP cs inactive, IkB sig inh inactive and ERK AVP inh inactive.
For COc1ccc(-c2csc(N3CCN(C(=O)c4ccco4)CC3)n2)cc1 the results were CRE-bla Fsk inconclusive, HEK293 cAMP cs inactive, TSHR agonist inactive, IkB sig inh inconclusive and ERK AVP inh 10µM.
Cc1c(C)c2cc(Cl)c(O)c(CN(C)C)c2oc1=O was read as CRE-bla Fsk 10µM, HEK293 cAMP cs inactive, TSHR agonist inactive, IkB sig inh inactive and ERK AVP inh inactive.
For O=C(CSc1ncnc2c1oc1ccccc12)N1CCCc2ccccc21 the results were CRE-bla Fsk inconclusive, HEK293 cAMP cs 31.6µM, TSHR agonist inconclusive, IkB sig inh inconclusive and ERK AVP inh inconclusive.
`COc1ccc(-c2nnc3sc(COc4ccc(C)cc4)nn23)cc1` gave CRE-bla Fsk inactive, HEK293 cAMP cs 20µM, TSHR agonist inconclusive, IkB sig inh inactive and ERK AVP inh inactive.
`COCCn1c(=O)c(-c2cc(F)cc(F)c2)nc2cnc(N3CCOCC3)nc21` gave CRE-bla Fsk 6.3µM, HEK293 cAMP cs inconclusive, TSHR agonist inconclusive, IkB sig inh inactive[11.4 µM] and ERK AVP inh inactive.
For O=c1c(-c2cccc(F)c2)nc2cncnc2n1Cc1ccc(F)cc1 the results were CRE-bla Fsk inconclusive, HEK293 cAMP cs inactive[2.29 µM], TSHR agonist inactive, IkB sig inh inactive[11.4 µM] and ERK AVP inh inconclusive.
COc1ccc(-c2nc(C(N)=O)c3[nH]c(=O)n(-c4cccc(Cl)c4)c3n2)cc1OC was read as CRE-bla Fsk inconclusive, HEK293 cAMP cs inactive, IkB sig inh inactive and ERK AVP inh inconclusive.
Cc1nn(-c2ccccc2)c2sc(C(=O)OCN3C(=O)c4ccccc4C3=O)cc12 was read as CRE-bla Fsk 1.58µM, HEK293 cAMP cs inactive, TSHR agonist inactive, IkB sig inh inactive and ERK AVP inh inactive.
Screening Cc1ccccc1-c1nc(CS(=O)(=O)CC(=O)Nc2cc(F)ccc2F)c(C)o1 returned CRE-bla Fsk inactive, HEK293 cAMP cs inconclusive, TSHR agonist inconclusive, IkB sig inh inconclusive and ERK AVP inh 13µM.
COCC(=O)Nc1c(C(=O)Nc2ccccc2OC)oc2ccccc12 was read as CRE-bla Fsk inactive, HEK293 cAMP cs inconclusive, TSHR agonist inconclusive, IkB sig inh inactive and ERK AVP inh inactive.
O=c1oc2c(CN3CCOCC3)c(O)c(Cl)cc2c2c1CCC2 was read as CRE-bla Fsk inconclusive, HEK293 cAMP cs inactive, TSHR agonist inactive, IkB sig inh inactive and ERK AVP inh inactive.
